# Results reported in the supplement of paper PMC8728848.
# Shown is part of a subset that was picked to be rich in the strongest signals.
# What was measured:
# Test in all cases: glycan array binding signal (z-score within array); higher = stronger binding
# Conditions in all cases: glycan notation: IUPAC condensed, linker removed
# Fuc(a1-2)Gal(b1-3)GlcNAc = molecular target: Fuc(a1-2)Gal(b1-3)GlcNAc
# In short: (§1)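 Glycan array data were curated from 3228 arrays in the Consortium for Functional Glycomics database and kept only where the protein sequence was available. Glycan names were converted to IUPAC-condensed notation, and columns mapping to the same glycan were averaged. The binding signal is a within-array Z-score, averaged across arrays of the same protein sequence at different concentrations or buffers and across linkers. Negative Z-scores can be read as non-binding.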
# [1] = molecular target: Fuc(a1-2)Gal(b1-3)[Fuc(a1-4)]GlcNAc(b1-3)[Gal(b1-4)GlcNAc(b1-6)]Gal(b1-4)Glc
# In short: as §1
# [2] = molecular target: Fuc(a1-2)Gal(b1-4)GlcNAc(b1-6)GalNAc
# In short: as §1
# [3] = molecular target: Fuc(a1-2)Gal(b1-4)[Fuc(a1-3)]GlcNAc
# In short: as §1
# [4] = molecular target: Fuc(a1-2)Gal(b1-4)[Fuc(a1-3)]GlcNAc(b1-2)Man(a1-3)[Fuc(a1-2)Gal(b1-4)[Fuc(a1-3)]GlcNAc(b1-2)Man(a1-6)]Man(b1-4)GlcNAc(b1-4)[Fuc(a1-6)]GlcNAc
# In short: as §1
# [5] = molecular target: Fuc(a1-2)Gal(b1-4)[Fuc(a1-3)]GlcNAc(b1-3)Gal(b1-4)[Fuc(a1-3)]GlcNAc
# In short: as §1
# [6] = molecular target: Fuc(a1-2)Gal3S(b1-4)GlcNAc
# In short: as §1
# Fuc(a1-2)[Gal(a1-3)]Gal = molecular target: Fuc(a1-2)[Gal(a1-3)]Gal
# In short: as §1
# [7] = molecular target: Fuc(a1-2)[Gal(a1-3)]Gal(b1-4)GlcNAc(b1-2)Man(a1-3)[Fuc(a1-2)[Gal(a1-3)]Gal(b1-4)GlcNAc(b1-2)Man(a1-6)]Man(b1-4)GlcNAc(b1-4)[Fuc(a1-6)]GlcNAc
# In short: as §1
# [8] = molecular target: Fuc(a1-2)[GalNAc(a1-3)]Gal(b1-3)GalNAc(b1-3)Gal(a1-4)Gal(b1-4)Glc
# In short: as §1
# [9] = molecular target: Fuc(a1-2)[GalNAc(a1-3)]Gal(b1-3)GlcNAc(b1-2)Man(a1-3)[Fuc(a1-2)[GalNAc(a1-3)]Gal(b1-3)GlcNAc(b1-2)Man(a1-6)]Man(b1-4)GlcNAc(b1-4)[Fuc(a1-6)]GlcNAc
# In short: as §1
# [10] = molecular target: Fuc(a1-2)[GalNAc(a1-3)]Gal(b1-4)[Fuc(a1-3)]GlcNAc
# In short: as §1
# [11] = molecular target: Fuc(a1-2)[GalNAc(a1-3)]Gal(b1-4)[Fuc(a1-3)]GlcNAc(b1-3)GalNAc
# In short: as §1
# [12] = molecular target: Fuc(a1-3)[GalNAc(b1-4)]GlcNAc6S
# In short: as §1
# Gal(a1-3)Gal(b1-4)Glc = molecular target: Gal(a1-3)Gal(b1-4)Glc
# In short: as §1
# Gal(a1-3)GalNAc = molecular target: Gal(a1-3)GalNAc
# In short: as §1
# [13] = molecular target: Gal(a1-3)[Gal(a1-4)]Gal(b1-4)GlcNAc
# In short: as §1
# Gal(a1-4)Gal(b1-4)Glc = molecular target: Gal(a1-4)Gal(b1-4)Glc
# In short: as §1
# [14] = molecular target: Gal(a1-4)Gal(b1-4)GlcNAc(b1-3)Gal(b1-4)Glc
# In short: as §1
# Gal(b1-3)GlcNAc = molecular target: Gal(b1-3)GlcNAc
# In short: as §1
# [15] = molecular target: Gal(b1-3)[Fuc(a1-4)]GlcNAc(b1-3)Gal(b1-3)[Fuc(a1-4)]GlcNAc
# In short: as §1
# [16] = molecular target: Gal(b1-4)GlcNAc(a1-6)Gal(b1-4)GlcNAc
# In short: as §1
# [17] = molecular target: Gal(b1-4)GlcNAc(b1-2)Man(a1-3)[Gal(b1-4)GlcNAc(b1-2)Man(a1-6)]Man(b1-4)GlcNAc(b1-4)GlcNAc
# In short: as §1
# [18] = molecular target: Gal(b1-4)GlcNAc(b1-2)[Gal(b1-4)GlcNAc(b1-6)]Man(a1-6)[GlcNAc(b1-4)][Gal(b1-4)GlcNAc(b1-2)[Gal(b1-4)GlcNAc(b1-4)]Man(a1-3)]Man(b1-4)GlcNAc(b1-4)[Fuc(a1-6)]GlcNAc
# In short: as §1
# [19] = molecular target: Gal(b1-4)GlcNAc(b1-3)Gal(b1-3)GlcNAc
# In short: as §1
# [20] = molecular target: Gal(b1-4)GlcNAc(b1-3)Gal(b1-4)GlcNAc(b1-2)[Gal(b1-4)GlcNAc(b1-3)Gal(b1-4)GlcNAc(b1-6)]Man(a1-6)[Gal(b1-4)GlcNAc(b1-3)Gal(b1-4)GlcNAc(b1-2)Man(a1-3)]Man(b1-4)GlcNAc(b1-4)[Fuc(a1-6)]GlcNAc
# In short: as §1
# Gal6S(b1-4)Glc = molecular target: Gal6S(b1-4)Glc
# In short: as §1
# [21] = molecular target: GalNAc(a1-3)GalNAc(b1-3)Gal(a1-4)Gal(b1-4)Glc
# In short: as §1
# [22] = molecular target: GalNAc(b1-3)Gal(a1-4)Gal(b1-4)GlcNAc
# In short: as §1
# [23] = molecular target: GalNAc(b1-3)Gal(a1-6)Gal(b1-4)Glc
# In short: as §1
binder,measurement,setting,value
"AT3G44510(29) (Arabidopsis thaliana), F4J341 (protein) MEEHLQGRIKLHDGRYLAYKERGVPKDDAKFTIVLVHGFGSSKDMNFNVSQELVNEIGIYFVLYDRAGYGESDPNPKRSLKSEAYDVQELADGLEIGSRFYLIGISMGSYTVWSCLKHIPQRLAGVAMVAPVVNFRWPSIPKSLMPKDYRREVAKWSVWIANYFPGLLQWLVTQNMFSTTSMLEKNPVYFNDQDIEVLKHIKGFPMLTKEKLRERGVFGTLRSDFLVAFGDWDFDPADLPDPSLSGPEKGSSSVHIWQGYEDKVMPFQLQRCLCRKLPWIRYHEVPKGGHLIVHYDGICDAILKSLLLGEDLPMYKPKAVITEPA",glycan array binding signal (z-score),Fuc(a1-2)Gal(b1-3)GlcNAc,0.123
same,glycan array binding signal (z-score),[1],0.203
same,glycan array binding signal (z-score),[2],-0.731
same,glycan array binding signal (z-score),[3],-0.381
same,glycan array binding signal (z-score),[4],-0.458
same,glycan array binding signal (z-score),[5],-0.951
same,glycan array binding signal (z-score),[6],3.33
same,glycan array binding signal (z-score),Fuc(a1-2)[Gal(a1-3)]Gal,2.08
same,glycan array binding signal (z-score),[7],-0.079
same,glycan array binding signal (z-score),[8],-0.123
same,glycan array binding signal (z-score),[9],-0.313
same,glycan array binding signal (z-score),[10],-0.818
same,glycan array binding signal (z-score),[11],6.03
same,glycan array binding signal (z-score),[12],-0.561
same,glycan array binding signal (z-score),Gal(a1-3)Gal(b1-4)Glc,-0.538
same,glycan array binding signal (z-score),Gal(a1-3)GalNAc,2.52
same,glycan array binding signal (z-score),[13],7.13
same,glycan array binding signal (z-score),Gal(a1-4)Gal(b1-4)Glc,3.6
same,glycan array binding signal (z-score),[14],-0.481
same,glycan array binding signal (z-score),Gal(b1-3)GlcNAc,-0.484
same,glycan array binding signal (z-score),[15],-0.685
same,glycan array binding signal (z-score),[16],-0.378
same,glycan array binding signal (z-score),[17],-0.419
same,glycan array binding signal (z-score),[18],-0.121
same,glycan array binding signal (z-score),[19],-0.443
same,glycan array binding signal (z-score),[20],-0.519
same,glycan array binding signal (z-score),Gal6S(b1-4)Glc,-0.234
same,glycan array binding signal (z-score),[21],-0.476
same,glycan array binding signal (z-score),[22],3.41
same,glycan array binding signal (z-score),[23],-0.353
